Data published in PubChem BioAssay (Tox21).
Inconclusive results are not listed. A call without a number means that no potency is given here. Some compounds were tested as several samples or in several runs, with calls that do not always agree. Activity calls are given as the source filed them. The call rests on the fitted dose curve.

assay: qHTS assay to identify small molecule agonists of the hypoxia (HIF-1) signaling pathway - cell viability counter screen (AID 1224844); details: HRE-bla ME-180 viability, CellTiter-Glo luminescence, 17 h; series mostly up to 76.8 µM; further: nearly all actives have a fitted effect of over 50% in size
Summary of the method: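 Luminescent ATP content (CellTiter-Glo, 30 min, room temperature) served as the viability measure in HRE-bla ME-180 cells exposed to compounds for 17 hrs in low-serum medium (0.5% dialyzed FBS).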
Potency means the concentration at half of the fitted maximal effect.

| SMILES | Potency | activity change, negative = cytotoxicity |
| --- | --- | --- |
| CCCN(CCC)c1c([N+](=O)[O-])cc(C(F)(F)F)cc1[N+](=O)[O-] | inactive |  |
| COC(=O)NC(=S)Nc1ccccc1NC(=S)NC(=O)OC | inactive |  |
| CCC(C)(CC)c1cc(NC(=O)c2c(OC)cccc2OC)on1 | inactive |  |
| CN(C)[C@@H]1C(=O)C(C(N)=O)=C(O)[C@@]2(O)C(=O)C3=C(O)c4c(O)cccc4[C@@](C)(O)[C@H]3C[C@@H]12 | inactive |  |
| CCN(CC)CCO | inactive |  |
| CC1OC(C)OC(C)O1 (configuration not stated) | inactive |  |
| COc1ccc2c3c1O[C@H]1[C@@H](O)C=C[C@H]4[C@@H](C2)N(C)CC[C@@]341 | inactive |  |
| CC(Oc1ccc(Cl)cc1Cl)C(=O)O (configuration not stated) | inactive |  |
| Nc1c(Cl)c(Cl)nc(C(=O)O)c1Cl | inactive |  |
| O=C(O)c1ccccn1 | inactive |  |
| CCCCN(CC)C(=O)SCCC | inactive |  |
| CCNc1nc(NC(C)(C)C)nc(SC)n1 | inactive |  |
| Cc1ccc(N)cc1N | inactive |  |
| NCCc1ccc(O)cc1 | inactive |  |
| CCCCN(CCCC)SN(C)C(=O)Oc1cccc2c1OC(C)(C)C2 | inactive |  |
| CCN(CC)c1ccccc1 | inactive |  |
| O=c1ccc(=O)[nH][nH]1 | inactive |  |
| CCOC(=O)c1ccccc1C(=O)OCC | inactive |  |
| COC(=O)c1ccccc1C(=O)OC | inactive |  |

| SMILES | Potency | activity change, negative = cytotoxicity |
| --- | --- | --- |
| CN1C(=O)CN=C(c2ccccc2)c2cc(Cl)ccc21 | inactive |  |
| COC(=O)c1ccccc1N | inactive |  |
| [N-]=[N+]=[N-] | inactive |  |
| C=CCO | inactive |  |
| O=S(=O)(c1ccc(Cl)cc1)c1cc(Cl)c(Cl)cc1Cl | inactive |  |
| CCC[N+](=O)[O-] | 4.81 µM (active) and inactive |  |
| CCCC1COC(Cn2cncn2)(c2ccc(Cl)cc2Cl)O1 (configuration not stated) | inactive |  |
| CCCCCOC(=O)c1ccccc1C(=O)OCCCCC | inactive |  |
| C=C(C)CCl |  | -1.52% [at 6.97 µM] (inactive) |
| C1CN2CCN1CC2 | inactive |  |
| CCOP(=S)(OCC)Oc1cnc2ccccc2n1 | inactive |  |
| Cc1ccc([N+](=O)[O-])cc1C | inactive |  |
| CC(C)=C[C@@H]1[C@@H](C(=O)OCc2coc(Cc3ccccc3)c2)C1(C)C | inactive |  |
| C[C@]12CC[C@H]3[C@@H](CC[C@@]45O[C@@H]4C(O)=C(C#N)C[C@]35C)[C@@H]1CC[C@@H]2O | inactive |  |
| c1ccc(OP(Oc2ccccc2)Oc2ccccc2)cc1 | inactive |  |
| O=C1CCCN1 | inactive |  |
| c1ccc2c(c1)oc1ccccc12 | inactive |  |
| Cc1cccc([N+](=O)[O-])c1 | inactive |  |
